Screening data (PubChem)
NLRP3 yeast inh – blocks the NALP3 inflammasome reconstituted in yeast. Yeast reconstituted NLRP3/ASC/caspase-1, beta-gal luminescence, 24 h. inhibition, % at 10 µM. actives 0.39% (n = 330,000);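 active = inhibition of 50% or more; inactive = inhibition below 50%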
SKKanGAS inh – inhibitors of SKKanGAS S. pyogenes growth in kanamycin (SK-promoter or general growth effect); actives 1.3% (n = 300,000); AID 1662; inhibition, % at 7.5 µM; BacTiter-Glo, 6 h;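 active = mean replicate score, as percent of positive control median, at least 50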;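 also: strain carries kanamycin resistance gene driven by streptokinase promoter and grows in 40 µg/ml kanamycin; loss of luminescence reflects streptokinase promoter inhibition or plain growth inhibition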
tim23-1 inh – growth inhibitors of tim23-1 mutant yeast; S. cerevisiae tim23-1 growth, BacTiter-Glo luminescence, 24 h; inhibition, % at 20 µM; actives 1.3% (n = 330,000); AID 463212;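 active = growth inhibition of the mutant yeast at or above 50%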;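 also: temperature-sensitive mutant grown at 25 °C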
tim10-1 inh – inhibits growth of tim10-1 mutant yeast. S. cerevisiae tim10-1 ts strain growth, BacTiter-Glo, 24 h. inhibition, % at 20 µM. AID 463190. actives 2.2% (n = 330,000);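 active = inhibition of at least 40%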;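 also: mutant grown at 25 °C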
TIM10 inh – TIM10 yeast growth inhibition | actives 1.4% (n = 330,000) | S. cerevisiae TIM10 strain growth, BacTiter-Glo luminescence, 24 h | inhibition, % at 10 µM;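 active = inhibition of 40% or more at the single tested concentration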;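 also: wild-type TIM10 isogenic control strain grown at permissive 25 °C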
NALP1 inh – blocks the NALP1 inflammasome reconstituted in yeast; actives 0.61% (n = 280,000); inhibition, % at 10 µM; AID 2071; S. cerevisiae NALP1/ASC/caspase-1 growth, X-gal OD620, 72 h; in the data active = inhibition mostly above about 24%, no sharp cut-off; inactive = mostly below about 32%
Large screens that a line does not name were inactive. In the library only some 4.9% were active in any assay of this set; here they are far more common.

COc1ccc(-n2ccnc(SCC(=O)NC3CCCC3)c2=O)cc1OC	none (no result: NALP1 inh)
O=C(CCNC(=O)C1CCN(S(=O)(=O)c2ccccc2)CC1)NCCc1cccc(F)c1	none
C=CCn1c(SCC(=O)C(C)(C)C)nnc1-c1cccs1	none
Cc1onc(-c2ccccc2)c1C(=O)Nc1cccc(OC(C)C)c1	none
COc1ccc(/C=C2\SC(=N)N(c3nccs3)C2=O)cc1OC	SKKanGAS inh 89
O=C(Nc1ccccc1N1CCOCC1)c1cc(-c2ccncc2)nc2ccccc12	none
CN(CC(=O)Nc1cccc(F)c1)C(=O)c1ccccc1CCc1ccccc1	none (no result: NALP1 inh)
Cc1ccc(OCC(=O)Nc2nc(-c3ccccn3)cs2)c(C)c1	SKKanGAS inh 97 (no result: NALP1 inh)
Cc1ccc2oc(=O)c3cnn(CC(=O)N(CCN(C)C)Cc4ccco4)c3c2c1	NALP1 inh 41.1
CCCc1sc(N/N=C/c2ccccn2)nc1-c1ccc(Br)cc1	SKKanGAS inh 67.1
COc1ccc(CC(=O)NC(=S)NNC(=O)COc2c(C)cccc2C)cc1	SKKanGAS inh 97
Cn1c(-c2c(N)n(-c3ccccc3)c3nc4ccccc4nc23)nc2ccccc21	none (no result: NLRP3 yeast inh, tim23-1 inh, tim10-1 inh, TIM10 inh)
COc1ccc(OC)c(NC(=O)C2CCN(S(=O)(=O)c3cccs3)CC2)c1	NALP1 inh 39
Cc1cccc(C)c1NC(=O)CNC(=O)c1cccc(S(=O)(=O)NCc2cccs2)c1	none (no result: SKKanGAS inh, NALP1 inh)
CCOc1cc(/C=C2/C(=N)N3OC(C)=CC3=NC2=O)ccc1OCCOc1ccccc1	none
CCN1CCN(CC(=O)N2N=C(c3ccc(OC)cc3)CC2c2ccc(OC)cc2)C(=O)C1=O (stereo unspecified)	NALP1 inh 20
O=C(N/N=C/c1ccc(N2CCOCC2)cc1)C1COc2ccccc2O1 (stereo unspecified)	none
COc1cccc(/C=N/NC(=S)NC2CC3CC2C2C=CCC32)c1O (stereo unspecified)	SKKanGAS inh 109 (no result: NALP1 inh)
COc1ccc(Br)cc1/C=C/C(=O)NCC(=O)O	none
Cc1cc(C(=O)NCC(=O)OC(C(=O)Nc2cc(C(F)(F)F)ccc2Cl)c2ccccc2)ccc1[N+](=O)[O-] (stereo unspecified)	SKKanGAS inh 52.7
O=C(CCSc1ccc(Cl)c(Cl)c1)NC12CC3CC(CC(C3)C1)C2	SKKanGAS inh 65
CCOC(=O)c1cnc(-n2nc(C)cc2C)nc1N1CC(C)OC(C)C1 (stereo unspecified)	none (no result: NALP1 inh)
CC(C)c1ccc(N=c2c([N+](=O)[O-])nn(-c3ccc4c(c3)OCCO4)n2O)cc1	none
O=C1CCCCN1CCCC(=O)N1CCCC(Nc2ccccc2)C1 (stereo unspecified)	none
CCOC(=O)C1CCCN(C(=O)c2ccc3c(=O)n(Cc4ccccc4OC)c(=S)[nH]c3c2)C1 (stereo unspecified)	none
COc1cc(C)c(C(=O)CC(=O)c2c(C)cc(OC)cc2C)c(C)c1	SKKanGAS inh 96.3 (no result: NALP1 inh)
CCOC(=O)c1ccc(N2C(=O)CC(N3CCOCC3)C2=O)cc1 (stereo unspecified)	NALP1 inh 30
COc1ccc(NC(=O)COc2nc(N(C)C)nc(N(C)C)n2)cc1	NALP1 inh 28
C/C(=C\C(=O)OCCCCCCCCC(=O)O)C[C@@H]1OC[C@H](C[C@@H]2O[C@H]2[C@@H](C)[C@H](C)O)[C@@H](O)[C@H]1O	SKKanGAS inh 103.5 (no result: NALP1 inh)
COc1ccc(O)c(/C=N/Nc2nc(Nc3ccccc3)nc(-n3nc(C)cc3C)n2)c1	SKKanGAS inh 103.0
COc1ccc(Cc2nc3ccc(C(=O)NCC(C)(C)OC)cc3o2)cc1	none
Cc1[nH]cnc1C(=O)N/N=C/c1ccc([N+](=O)[O-])s1	SKKanGAS inh 103
CC(=O)N1CCOc2ccc(S(=O)(=O)Nc3ccc(C)cn3)cc21	none
CC(C)C[C@H](NC(=O)c1nc[nH]c1C(=O)NC1CCN(C(=O)OC(C)(C)C)CC1)C(=O)OCc1ccccc1	SKKanGAS inh 73
COC(=O)[C@]1(Cc2ccccc2)N[C@H](CN(C)C(=O)Nc2ccc(C)cc2)[C@@H]2C(=O)N(C)C(=O)[C@@H]21	none (no result: SKKanGAS inh, NALP1 inh)
COc1ccc(C(CC(=O)N2CCCC(C)C2)c2c(OC)cc(OC)c3c(-c4ccccc4)cc(=O)oc23)cc1 (stereo unspecified)	SKKanGAS inh 66.5
COc1ccc(NC(=O)CN(C)C(=O)/C=C/c2cn(-c3ccccc3)nc2-c2ccc(F)cc2)cc1	SKKanGAS inh 63 (no result: NALP1 inh)
O=C(NC(=S)Nc1cc(Cl)ccc1O)c1cccc(Br)c1	SKKanGAS inh 108
CC(/C=C1\SC(=Nc2cccnc2)NC1=O)=C\c1ccccc1	SKKanGAS inh 56
COc1ccc(CCNC(=O)C2CCCN2S(=O)(=O)c2cccc3nsnc23)cc1OC (stereo unspecified)	none
